RmlCD inh mix – mixture blocks RmlC and RmlD coupled enzyme activity; 110,000 tested, 0.39% active; AID 1532; inhibition, % at 5.5 µM; RmlC/RmlD coupled enzyme inhibition, 384-well mixture HTS; in the data active = inhibition above about 30%, passing the limit was not always enough; inconclusive = no clear call, values can overlap the other calls
RT RNaseH block – blocks HIV-1 RNase H cleavage of RNA/DNA duplex. 65,000 tested, 1.9% active. inhibition, % at 10 µM. RT-RNase H RNA/DNA duplex cleavage, fluorescence; in the data active = inhibition above about 50%
A number is an active result; n = inactive; u = inconclusive; x = no result shown. Shown is part of a subset that was picked to be rich in hits.

SMILES | RmlCD inh mix | RT RNaseH block
CCOC(=O)Nc1nnc(-c2ccc(OC)c(OC)c2)s1 | 31.3 | n
CCC(C(=O)NC1CCCCC1)N(CC1CCCO1)C(=O)CNS(=O)(=O)c1ccc(OC)cc1 (configuration not stated) | n | n
Cc1ccc(-n2c(N)c(C(N)=O)sc2=S)c(C)c1 | x | 65
COc1ccc(S(=O)(=O)N(n2c(C)nnc2-n2nc(C)cc2C)S(=O)(=O)c2ccc(OC)cc2)cc1 | n | x
CC1(OC(=O)C2CCCC2)C(=O)C=C2C=C(c3ccsc3)N(C(CO)CO)C=C2C1=O (configuration not stated) | n | x
Cc1cc(C)c2c(n1)nn1c(NCCOCCO)cc(C)nc21 | 44 | n
O=C(Nc1ccc(N2CCOCC2)cc1)Nc1ccc(Cl)c(Cl)c1 | n | x
CCOC(=O)C1=C(C)N=c2s/c(=C3/C(=O)Nc4ccccc43)c(=O)n2C1c1ccc(C)cc1 (configuration not stated) | n | x
COc1cccc(SCc2noc(C(=O)NCC3CC3)c2C(=O)NCC2CC2)c1 | n | x
CCCCN(C)C(=O)c1coc(=O)c2ccccc12 | n | n
COc1ccc2oc(=O)c(-c3nc4ccccc4o3)cc2c1 | n | x
CCCCn1c(=O)[nH]c(=O)c2c1nc(-c1ccc(-c3ccccc3Br)o1)n2CCOC | n | x
Cc1ccc2nc3c(cc(C(=O)NCC4CCCO4)n3C)c(=O)n2c1 (configuration not stated) | 102.9 | n
CC(C)CC1C(C#N)=C(N)SC(N)=C1C#N | n | 51
COc1cccc(NC(=O)CSc2nnc(-c3cccc(OC(C)C)c3)n2N)c1 | n | n
Cc1ccc(S(=O)(=O)CCc2nnc(N)s2)cc1 | n | x
COC(=O)c1cccc(Oc2nc3c(c(=O)n(C)c(=O)n3C)n2C(C)C)c1 | n | n
Cc1ccc2c(c1)C(=O)CC1(CCCC1)O2 | n | x
CC1(C)[C@@H](O)CC[C@]2(C)C3C(O)C=C4[C@H]5C[C@@](C)(CO)CC[C@]5(C)CC[C@]4(C)[C@]3(C)CC[C@@H]12 (some centres not stated) | n | x
CCc1nnc(NC(=O)C(C)Sc2ccccc2)s1 (configuration not stated) | n | n
NC(=O)c1c(-c2cccs2)csc1N | n | 80.2
COc1ccc([N+](=O)[O-])cc1COc1cc(C)cc2oc(=O)cc(-c3ccccc3)c12 | n | x
O=C(CCC(=O)c1ccc(F)cc1)Nc1cc(Cl)cc(Cl)c1 | n | x
N#Cc1c2c(c(=S)n(-c3ccccc3)c1N)CCCC2 | x | 70
O=C1C(Cl)=C(N2CCCCCC2)C(=O)N1c1ccccc1 | n | 57
SMILES | RmlCD inh mix | RT RNaseH block
CCC(C)C(NS(=O)(=O)c1ccc(C)cc1)C(=O)Oc1ccc2c3c(c(=O)oc2c1)CCC3 (configuration not stated) | n | x
COC(=O)c1sc(=S)n(-c2ccccc2OC)c1N | n | x
COC(=O)/C=c1\sc2ncnn2c1=O | n | 56
Cc1cccn2c(=O)c3cc(C(=O)NCC4CCCO4)c(=N)n(Cc4cccnc4)c3nc12 (configuration not stated) | 36.6 | n
COc1ccc(C2/C=C\CN(C(=O)C3CCCC3)[C@H](Cc3ccccc3)C(=O)N2Cc2ccc(F)cc2)cc1 (some centres not stated) | n | x
O=C1N[C@@H](Cc2cn(S(=O)(=O)c3ccc(F)cc3)c3ccccc23)C(=O)N[C@H]1Cc1ccccc1 | n | x
CN1C(=O)c2c(sc3c2CCCC3)NC1c1ccccc1O (configuration not stated) | n | 52
COc1ccc(C2C(C(C)=O)=C(C)Nc3ncnn32)cc1OC (configuration not stated) | n | n
Cc1cc(C)nc(SCC(=O)NC2=NC(=O)C(C)S2)n1 (configuration not stated) | n | n
COC(=O)c1c(NC(=O)c2ccco2)sc(C(=O)Nc2ccc(F)cc2)c1C | n | 56
O=C(Nc1nnc(-c2ccc3c(c2)CCCC3)o1)c1ccccc1 | n | x
O=C1c2ccccc2C(O)(c2ncc[nH]2)N1CCc1ccccc1 (configuration not stated) | n | x
CN(C(=O)c1ccncc1)c1nnc(-c2cccnc2)s1 | x | n
CCS(=O)(=O)N1CCN(c2nc(-c3ccccc3)cs2)CC1 | n | 55.7
N#CC1=C(N)Oc2cc3c(cc2C1c1ccc(Cl)cc1)OCO3 (configuration not stated) | n | 55.0
O=C(NCc1nc2ccccc2[nH]1)C1=C[C@H](c2coc3ccccc3c2=O)C[C@H](OCCCCO)O1 | n | x
CCC(C)Sc1nc2ccccc2n1CC(=O)O (configuration not stated) | n | x
O=C(NCCCCCCNC(=O)c1ccc(Br)s1)c1ccc(Br)s1 | n | x
C=CCNC(=O)c1cccc(C(F)(F)F)c1 | n | x
COc1ccc2nc3oc(C(=O)N4CCC(C(N)=O)CC4)cc3cc2c1 | 33.7 | n
COc1ccc(OC)c(N=c2oc3c(OC)cccc3cc2C(=O)NCc2ccco2)c1 | n | 88
CCCCCCCN1C/C=C\C(c2ccc(OC)cc2)N(Cc2ccc(F)cc2)C(=O)[C@H]1Cc1ccccc1 (some centres not stated) | n | x
Cc1ccc(-c2nnc3sc(C4COc5ccccc5O4)nn23)cc1 (configuration not stated) | n | n
COC(=O)c1nn2c(C(F)(F)F)cc(-c3ccc(Br)o3)nc2c1Br | n | 64
CCCCCCc1cc2cc(-c3nnc(-c4ccccc4O)o3)c(=O)oc2cc1O | 162.2 | n
SMILES | RmlCD inh mix | RT RNaseH block
CCOc1ccc(-c2nnn(CC#N)n2)cc1OC | n | x
COc1ccc(-c2csc(NC(=O)C3CCCCN3S(=O)(=O)c3ccccc3)n2)cc1 (configuration not stated) | n | x
CC(C)C(=O)N1CCC(CN=Cc2c(O)n(C3CCCCC3)c(=O)n(C3CCCCC3)c2=O)CC1 | n | n
CCn1c(SCC(=O)Nc2ccc(NC(=O)c3ccco3)c(OC)c2)nc2ccccc2c1=O | 95 | n
CCn1c(SCc2nc3ccccc3[nH]2)nnc1-c1ccc(OC)cc1 | n | x
CCCCCSc1nc2c(c(=O)[nH]c(=O)n2C)n1C | n | n
CCn1nnc(NC(=O)c2cccc(-c3cc4ccccc4oc3=O)c2)n1 | n | n
O=c1c2ccccc2sn1-c1ccccc1 | n | x
Cc1nnc(Sc2nc3c(c(=O)[nH]c(=O)n3C)n2Cc2ccccc2Cl)s1 | x | n
CSc1nc2c(cnn2-c2ccc(C)c(C)c2)c(=O)[nH]1 | n | n
O=C1C(Cl)=C(N2CCOCC2)C(=O)N1c1cccc(Cl)c1 | n | 93
CC(C)(C)C1=Nn2c(nnc2-c2ccccc2F)SC1 | n | n
N#Cc1cc2c(nc1SCC(=O)Nc1nccs1)CCCCC2 | n | n
O=c1ccn(-c2cccc(C(F)(F)F)c2)nc1-c1ccn(-c2cccc(Cl)c2)n1 | n | x
CCOC(=O)c1cc(-c2ccc(C)cc2)n(CCC(=O)NCCN(C)C)c1C | u | n
CC1CCC(NC(=O)c2ccc3c(c2)S(=O)(=O)c2ccccc2C3=O)CC1 (configuration not stated) | n | x
